Results filed as inconclusive are left out. Entries that show only a call come without a potency. Where a structure was tested more than once in an assay, its records may differ in their call. Activity calls are given as the source filed them. Unless noted, calls come from the whole dose curve; as a rule, active = well fitted curve in the direction sought with a large enough effect in the repeat runs; inconclusive = weak or mixed curves; inactive = flat fitted curve, though single readings scatter. Positions of bridges follow the written chain, without caps; N, C: chain ends. Non-standard residues stand in square brackets, D forms with d. Residues, ends and D or L forms follow the SMILES beside them. *: point of attachment. X1 = CC[C@@H](C)[C@@H](N)C1=N[C@H](C(=O)*)CS1; Dab(CH2SO3H) = N[C@@H](CCNCS(=O)(=O)O)C(=O)O; d(aIle) = CC[C@H](C)[C@@H](N)C(=O)O; X3 = CC[C@@H](C)CCCCC(=O)*; dOrn = NCCC[C@@H](N)C(=O)O; Dab = NCC[C@H](N)C(=O)O
Tests used:
[1] = qHTS assay to test for compound auto fluorescence at 535 nm (green) in HEK293 cells (AID 720680)
[2] = qHTS assay to test for compound auto fluorescence at 460 nm (blue) in HEK293 cell free culture (AID 720681)
Outline: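 Compounds were added to cell-free DMEM with 10% FBS and fluorescence read directly. The blue channel used 405 nm excitation and 460 nm emission, with triamterene as the reference fluorophore.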

[3] = qHTS assay to test for compound auto fluorescence at 535 nm (green) in HEK293 cell free culture (AID 720682)
Outline: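 Fluorescein serves as the green reference fluorophore; each compound's intrinsic emission at 535 nm (excitation 485 nm) is reported as an equivalent amount of that dye, measured in serum-containing DMEM without cells.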

[4] = qHTS assay to test for compound auto fluorescence at 590 nm (red) in HEK293 cell free culture (AID 720683)
Outline: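 Cell-free wells of DMEM with 10% FBS received compound, and intrinsic fluorescence was read at excitation/emission 540/590 nm. Values expressed as equivalence to Rose Bengal sodium.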

[5] = qHTS assay to test for compound auto fluorescence at 590 nm (red) in HepG2 cell free culture (AID 720684)
Outline: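 Auto fluorescence equivalency versus Rose Bengal sodium, red channel Ex/Em 540/590 nm; compounds in cell-free MEM/10% FBS; DMSO vehicle control.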

[6] = qHTS assay to test for compound auto fluorescence at 460 nm (blue) in HepG2 cell free culture (AID 720685)
Outline: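 Cell-free plates of MEM plus 10% FBS received 23 nL compound or DMSO vehicle; blue-channel (405/460 nm) intensity scored against triamterene as reference fluorophore.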

[7] = qHTS assay to test for compound auto fluorescence at 460 nm (blue) in HepG2 cells (AID 720687); note: potency is the fitted concentration of half-maximal effect
Outline: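 HepG2 cells in MEM with 10% FBS, attached overnight at 37 C, were exposed to compound or DMSO for 1 hr at 37 C, 5% CO2. Blue fluorescence was read at 405/460 nm, with triamterene as reference fluorophore.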

[8] = target: Glucocorticoid receptor (Homo sapiens) (UniProt P04150); assay: qHTS assay to identify small molecule antagonists of the glucocorticoid receptor (GR) signaling pathway (AID 720692; active = well fitted inhibition curve with a large enough effect in the signal ratio in the repeat runs, not every such curve was filed as active; the % refers to the signal ratio; note: potency is the fitted concentration of half-maximal effect)
Outline: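 Antagonism was scored as loss of dexamethasone-driven (5 nM final) reporter signal in HeLa cells bearing a glucocorticoid response element–beta-lactamase construct, after 18 h compound exposure at 37 C and 2 h FRET substrate loading.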

[9] = target: Glucocorticoid receptor (Homo sapiens) (UniProt P04150); assay: qHTS assay to identify small molecule agonists of the glucocorticoid receptor (GR) signaling pathway (AID 720691; active = well fitted activation curve with a large enough effect in the signal ratio in the repeat runs, not every such curve was filed as active; the % refers to the signal ratio); settings: GR-bla HeLa, beta-lactamase reporter ratio, 18 h; activation: at 62.4 µM (top of the series)
Outline: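 Steps: seed GR-bla HeLa cells, incubate 4 h at 37 C/5% CO2; pin-transfer DMSO-dissolved compounds; incubate 18 h at 37 C; add LiveBLAzer B/G FRET substrate; after 2 h at room temperature, measure fluorescence.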

[10] = qHTS assay to test for compound auto fluorescence at 535 nm (green) in HepG2 cell free culture (AID 720686)
Tags give direction and shape of the fitted curve or compound fluorescence and quenching.

Glucocorticoid receptor (Homo sapiens), sequence (P04150 whole entry, looked up): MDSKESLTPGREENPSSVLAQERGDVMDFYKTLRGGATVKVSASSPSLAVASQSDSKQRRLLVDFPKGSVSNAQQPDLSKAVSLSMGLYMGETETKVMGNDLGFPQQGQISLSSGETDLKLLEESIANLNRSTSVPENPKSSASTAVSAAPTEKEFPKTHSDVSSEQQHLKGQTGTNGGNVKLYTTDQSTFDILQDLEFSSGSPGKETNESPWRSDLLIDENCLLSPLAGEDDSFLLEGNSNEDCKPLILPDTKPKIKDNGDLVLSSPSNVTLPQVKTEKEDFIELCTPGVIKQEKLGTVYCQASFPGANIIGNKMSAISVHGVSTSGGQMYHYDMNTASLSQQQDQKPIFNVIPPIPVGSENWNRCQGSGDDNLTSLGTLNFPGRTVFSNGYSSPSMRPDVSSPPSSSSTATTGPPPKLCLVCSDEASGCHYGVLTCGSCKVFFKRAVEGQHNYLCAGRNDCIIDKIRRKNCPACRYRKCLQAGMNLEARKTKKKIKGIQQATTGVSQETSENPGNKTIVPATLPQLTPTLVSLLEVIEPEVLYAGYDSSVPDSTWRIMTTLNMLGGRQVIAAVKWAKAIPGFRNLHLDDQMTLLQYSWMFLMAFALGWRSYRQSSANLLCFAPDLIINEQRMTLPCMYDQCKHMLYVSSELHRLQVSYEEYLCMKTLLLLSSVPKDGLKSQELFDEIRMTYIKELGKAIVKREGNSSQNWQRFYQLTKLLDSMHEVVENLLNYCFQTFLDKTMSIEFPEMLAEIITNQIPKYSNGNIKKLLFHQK

SMILES | outcome [1] | Potency [2] | outcome [3] | outcome [4] | outcome [5] | Potency [6] | Potency [7] | Potency [8] | Potency [9] | Potency [10]
CCC[C@@H]1C[C@@H](C(=O)N[C@@H]([C@H]2O[C@H](SC)[C@H](OP(=O)(O)O)[C@@H](O)[C@H]2O)[C@H](C)Cl)N(C)C1 | inactive | inactive | inactive | inactive | inactive | inactive | inactive | inactive |  | 
CCN(CC)C(=O)[C@]1(c2ccccc2)C[C@@H]1CN | inactive | inactive | inactive | inactive | inactive | inactive | inactive | inactive | inactive | 
C=C1[C@@H]2CC[C@@H](C2)C1(C)C | inactive | inactive | inactive | inactive | inactive | inactive | inactive | inactive | inactive | 
CO/N=C(\C(=O)N[C@@H]1C(=O)N2C(C(=O)O)=C(COC(C)=O)CS[C@H]12)c1csc(N)n1 (stereo in doubt) | inactive | inactive | inactive | inactive | inactive | inactive | inactive | inactive |  | 
CC[C@@H](C)[C@@H](N)C1=N[C@H](C(=O)N[C@@H](CC(C)C)C(=O)N[C@@H](CCC(=O)O)C(=O)N[C@@H](C(=O)N[C@@H]2CCCCNC(=O)[C@@H](CC(N)=O)NC(=O)[C@@H](CC(=O)O)NC(=O)[C@@H](Cc3cnc[nH]3)NC(=O)[C@@H](Cc3ccccc3)NC(=O)[C@@H]([C@H](C)CC)NC(=O)[C@@H](CCCN)NC2=O)[C@@H](C)CC)CS1 (X1-LE[d(aIle)][dK][dOrn][dI][dF][dH][dD][dN]; lactam 4-C) | inactive | inactive | inactive | inactive | inactive | inactive | inactive |  |  | 
FC(F)(F)COCC(F)(F)F | inactive | inactive | inactive | inactive | inactive | inactive | inactive | inactive |  | inactive
O=C1OC(O)C(C(Cl)Cl)=C1Cl (stereo not given) | inactive | inactive | inactive | inactive | inactive | inactive | inactive | 25.3 µM (active) |  | inactive
NC(=O)[C@@H]1C[C@]2(NC(=O)NC2=O)c2cc(F)ccc2O1 | inactive | inactive | inactive |  | inactive | inactive | inactive |  |  | inactive
CS(=O)(=O)c1ccc([C@@H](O)[C@@H](COC(=O)CN)NC(=O)C(Cl)Cl)cc1 | inactive | inactive | inactive |  | inactive | inactive | inactive |  |  | inactive
C[C@@H]1O[C@@H]1P(=O)(O)O | inactive | inactive | inactive |  | inactive | inactive | inactive | inactive | inactive | 
NC(N)=NCC1COC2(CCCCC2)O1 (stereo not given) | inactive | inactive | inactive |  | inactive | inactive | inactive | inactive | inactive | inactive
Cc1ccc(Cl)c(N)c1Cl | inactive | inactive |  | inactive | inactive | inactive |  |  |  | inactive
CCOC(=O)COc1ccc2c(=O)cc(-c3ccccc3)oc2c1 | inactive | inactive | inactive | inactive | inactive | inactive |  | inactive |  | 
CN(C)CCOc1ccc(/C(=C(/CCCl)c2ccccc2)c2ccccc2)cc1 | inactive | inactive | inactive |  | inactive | inactive |  |  |  | inactive
COc1cccc2c1[C@@H]1CN(CCCCn3c(=O)[nH]c4c(sc5ncc(-c6ccccc6)nc54)c3=O)C[C@@H]1CO2 | inactive | inactive | inactive |  | inactive | inactive | inactive |  |  | inactive
CCOc1ccc(NC(=S)Nc2ccc(OCC)cc2)cc1 | inactive | inactive | inactive |  | inactive | inactive | inactive |  |  | inactive
O=C(CCCCCCCCc1cccnc1)N1CCC(C=C(c2ccccc2)c2ccccc2)CC1 | inactive | inactive | inactive |  | inactive | inactive | inactive | 21.9 µM (active) |  | inactive
O=C(O)[C@H]1CN(C/C=C/P(=O)(O)O)CCN1 | inactive | inactive | inactive |  | inactive | inactive | inactive | inactive | inactive | 
COc1cc(/C=C/C(=O)CC(=O)/C=C/c2ccc(O)c(OC)c2)ccc1O | inactive | inactive | inactive | inactive | inactive |  | 39.8 µM [fluorescent] (active) | 23.9 µM (active) and inactive |  | inactive
CC(=O)N(C)C | inactive | inactive | inactive |  | inactive | inactive | inactive |  |  | inactive
N#Cc1nc(Cl)c(Cl)c(Cl)c1Cl | inactive | inactive | inactive | inactive | inactive | inactive |  | 1.23 µM (active) |  | 
CC[C@@H](C)CCCCC(=O)N[C@@H](CCNCS(=O)(=O)O)C(=O)N[C@H](C(=O)N[C@@H](CCNCS(=O)(=O)O)C(=O)N[C@H]1CCNC(=O)[C@H]([C@@H](C)O)NC(=O)[C@H](CCNCS(=O)(=O)O)NC(=O)[C@H](CCNCS(=O)(=O)O)NC(=O)[C@H](CC(C)C)NC(=O)[C@@H](CC(C)C)NC(=O)[C@H](CCNCS(=O)(=O)O)NC1=O)[C@@H](C)O (X3-[Dab(CH2SO3H)]T[Dab(CH2SO3H)][Dab][Dab(CH2SO3H)][dL]L[Dab(CH2SO3H)][Dab(CH2SO3H)]T; lactam 4-C) | inactive | inactive | inactive |  | inactive | inactive | inactive | inactive | inactive | inactive
CN[C@H]1CC[C@@H](c2ccc(Cl)c(Cl)c2)c2ccc(S(N)(=O)=O)cc21 | inactive | inactive | inactive |  | inactive | inactive | inactive |  |  | inactive
CC/C=C\C/C=C\C/C=C\C/C=C\C/C=C\C/C=C\CCC(=O)O | inactive | inactive | inactive |  | inactive | inactive | inactive |  | inactive | inactive

Source: PubChem BioAssay (Tox21)
